According to PubChem BioAssay (Tox21):
Results filed as inconclusive are left out. Active and inactive are the calls of the source. Unless noted, the call rests on the fitted dose curve; in most records, active means well fitted curve in the direction sought with a large enough effect in the repeat runs; inconclusive means weak or mixed curves; inactive means no such curve, though single readings can be large; an effect the other way counts as inactive or inconclusive.

Legend:
[1] = qHTS assay to identify small molecule agonists of the RXR signaling pathway - cell viability counter screen (AID 1159529); further: nearly all actives have a fitted effect of over 50% in size; further: potency means the concentration at half of the fitted maximal effect
In short: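 Tox21 10K compounds were tested for cytotoxicity against GeneBLAzer RXR-alpha HEK 293T cells grown in 2% charcoal-stripped FBS. Exposure lasted 16 hr at 37 C, 5% CO2; viability read by CellTiter-Glo luminescence.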

[2] = qHTS assay to identify small molecule antagonists of the retinoic acid receptor (RAR) signaling pathway (AID 1159552; further: nearly all actives have a fitted effect of over 50% in size; further: potency means the concentration at half of the fitted maximal effect)
In short: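 Overnight-plated C3RL4 reporter cells get compound, then retinol to 1 uM final; plates sit 6 hr at 37 C, 5% CO2. A luciferase reagent is added and light output recorded after 30 min at room temperature.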

[3] = qHTS assay to identify small molecule antagonists of the estrogen related receptor (ERR) signaling pathway from Tox21 library - cell viability counter screen (AID 1224834); further: nearly all actives have a fitted effect of over 30% in size; further: potency means the concentration at half of the fitted maximal effect
In short: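 ERR reporter cells were plated 6 h before compound addition, then exposed to test compounds in DMSO for 17.5 h at 37 C. Viability was read as CellTiter-Fluor fluorescence after a 30-minute incubation at 37 C.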

[4] = target: Luciferin 4-monooxygenase (Photinus pyralis) (UniProt P08659); experiment: qHTS assay to identify small molecule inhibitors of firefly luciferase (AID 1224835); further: nearly all actives have a fitted effect of over 25% in size; further: potency means the concentration at half of the fitted maximal effect
Chain of Luciferin 4-monooxygenase (Photinus pyralis) (P08659 whole entry, looked up): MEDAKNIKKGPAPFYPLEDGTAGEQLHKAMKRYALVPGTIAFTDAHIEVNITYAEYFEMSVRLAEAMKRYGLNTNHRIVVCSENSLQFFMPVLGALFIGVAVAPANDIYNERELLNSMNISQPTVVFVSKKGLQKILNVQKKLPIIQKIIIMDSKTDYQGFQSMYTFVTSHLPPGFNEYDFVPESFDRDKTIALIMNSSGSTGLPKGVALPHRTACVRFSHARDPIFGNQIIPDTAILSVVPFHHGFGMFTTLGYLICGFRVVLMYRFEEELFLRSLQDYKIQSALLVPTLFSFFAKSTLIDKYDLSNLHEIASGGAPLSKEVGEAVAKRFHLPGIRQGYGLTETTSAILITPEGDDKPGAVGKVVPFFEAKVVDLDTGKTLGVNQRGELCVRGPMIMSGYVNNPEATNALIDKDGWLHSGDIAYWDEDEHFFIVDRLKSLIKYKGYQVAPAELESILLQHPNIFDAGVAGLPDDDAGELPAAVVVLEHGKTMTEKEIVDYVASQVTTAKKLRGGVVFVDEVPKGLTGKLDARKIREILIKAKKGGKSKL
In short: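 Inhibition of purified Photinus luciferase is measured by luminescence. Substrate levels (D-luciferin, ATP) sit at their KM values. Each compound is tested in a concentration series.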

[5] = qHTS assay to identify small molecule agonists of the constitutive androstane receptor (CAR) signaling pathway - cell viability counter screen (AID 1224836); further: nearly all actives have a fitted effect of over 45% in size; further: potency means the concentration at half of the fitted maximal effect
In short: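 Fluorescence from CellTiter-Fluor indicates live cells after 23 h exposure. The human hepatoma line expresses hCAR and a CYP2B6-2.2kb reporter. Incubation medium contains 0.75 uM PK11195 (final).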

[6] = qHTS assay to identify small molecule antagonists of the constitutive androstane receptor (CAR) signaling pathway - cell viability counter screen (AID 1224837); further: nearly all actives have a fitted effect of over 45% in size; further: potency means the concentration at half of the fitted maximal effect
In short: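 HepG2 cells stably expressing hCAR and a CYP2B6-2.2kb reporter were plated and pre-incubated 4 hr at 37 C/5% CO2, then given compounds at 15 concentrations plus 50 nM CITCO (final). After 23 hr, viability was read by CellTiter-Fluor fluorescence.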

[7] = target: Nuclear receptor subfamily 1 group I member 3 (Homo sapiens) (UniProt Q14994); experiment: qHTS assay to identify small molecule antagonists of the constitutive androstane receptor (CAR) signaling pathway (AID 1224838); further: nearly all actives have a fitted effect of over 40% in size; further: potency means the concentration at half of the fitted maximal effect
Chain of Nuclear receptor subfamily 1 group I member 3 (Homo sapiens) (Q14994 whole entry, looked up): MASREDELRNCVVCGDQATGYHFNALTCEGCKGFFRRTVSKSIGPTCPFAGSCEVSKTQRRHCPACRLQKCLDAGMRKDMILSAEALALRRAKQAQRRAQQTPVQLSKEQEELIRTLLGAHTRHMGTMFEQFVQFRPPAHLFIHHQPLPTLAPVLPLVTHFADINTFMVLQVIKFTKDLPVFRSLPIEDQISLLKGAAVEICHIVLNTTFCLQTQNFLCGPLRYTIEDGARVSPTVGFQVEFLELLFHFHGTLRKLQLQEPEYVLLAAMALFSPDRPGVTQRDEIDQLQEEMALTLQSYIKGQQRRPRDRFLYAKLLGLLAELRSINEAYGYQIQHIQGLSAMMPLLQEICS
In short: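 HepG2 cells stably co-transfected with hCAR and a CYP2B6-2.2kb luciferase reporter were seeded 4 h before compound addition at 15 concentrations. Cells were stimulated with 50 nM CITCO (final) for 24 h at 37 C; luciferase luminescence was then read.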

[8] = target: Nuclear receptor subfamily 1 group I member 3 (Homo sapiens) (UniProt Q14994); experiment: qHTS assay to identify small molecule agonists of the constitutive androstane receptor (CAR) signaling pathway (AID 1224839); further: nearly all actives have a fitted effect of over 15% in size; further: potency means the concentration at half of the fitted maximal effect
In short: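 Stable hCAR/CYP2B6-2.2kb HepG2 line in DMEM with 10% FBS; compounds (15 concentrations) and 0.75 uM PK11195 final, 24 h at 37 C/5% CO2, then ONE-Glo luminescence after 30 min.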

[9] = qHTS assay to identify small molecule antagonists of the estrogen related receptor signaling pathway with the pleiotropic PPARgamma coactivator (PGC) from Tox21 10K library - cell viability counter screen (AID 1224840; active means well fitted cell-killing curve with a large enough effect in the repeat runs, not every such curve was filed as active; further: nearly all actives have a fitted effect of over 40% in size; further: potency means the concentration at half of the fitted maximal effect)
In short: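 PGC/ERR cells were seeded at 2,000 cells/well and left 6 hours at 37 C/5% CO2 before pin-tool addition of compounds in DMSO. After 17.5 hours at 37 C, CellTiter-Fluor was added and fluorescence read 30 minutes later.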

[10] = target: Thyrotropin receptor (Homo sapiens) (UniProt P16473); experiment: qHTS assay to identify small molecule agonists of the thyroid stimulating hormone receptor (TSHR) signaling pathway (AID 1224843; calls by dose curve; further: nearly all actives have a fitted effect of over 45% in size)
Chain of Thyrotropin receptor (Homo sapiens) (P16473 whole entry, looked up): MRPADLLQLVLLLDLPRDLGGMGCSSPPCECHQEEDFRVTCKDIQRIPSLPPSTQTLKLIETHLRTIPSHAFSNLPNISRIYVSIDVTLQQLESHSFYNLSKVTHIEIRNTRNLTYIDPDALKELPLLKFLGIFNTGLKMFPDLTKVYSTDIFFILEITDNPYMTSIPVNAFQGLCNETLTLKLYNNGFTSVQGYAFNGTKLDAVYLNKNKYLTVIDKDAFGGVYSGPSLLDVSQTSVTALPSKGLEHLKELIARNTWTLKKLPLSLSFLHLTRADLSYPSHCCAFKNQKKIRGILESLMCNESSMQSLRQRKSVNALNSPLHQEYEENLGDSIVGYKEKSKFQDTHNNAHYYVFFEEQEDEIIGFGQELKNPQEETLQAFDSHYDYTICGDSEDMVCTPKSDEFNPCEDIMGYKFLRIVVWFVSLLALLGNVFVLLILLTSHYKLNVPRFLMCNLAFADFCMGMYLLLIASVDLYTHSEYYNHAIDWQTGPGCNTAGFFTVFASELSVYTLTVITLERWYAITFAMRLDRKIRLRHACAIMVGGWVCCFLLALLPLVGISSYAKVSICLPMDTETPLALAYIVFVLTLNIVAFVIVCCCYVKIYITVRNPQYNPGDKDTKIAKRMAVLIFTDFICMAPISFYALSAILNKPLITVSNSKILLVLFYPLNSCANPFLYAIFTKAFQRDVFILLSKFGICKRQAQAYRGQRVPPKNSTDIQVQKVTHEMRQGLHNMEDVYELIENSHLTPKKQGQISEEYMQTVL
In short: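 HEK293 cells stably bearing the thyrotropin receptor were plated at 800 cells/well and challenged with compound (30 min, RT). Accumulated cAMP was quantified via cAMP-d2 competing for cryptate-tagged antibody.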

[11] = qHTS assay to identify small molecule agonists of the retinoic acid receptor (RAR) signaling pathway (AID 1159553)
In short: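 C3RL4 cells carrying a RARE luciferase reporter were plated overnight at 37 C, then exposed to compounds in DMSO for 6 hr at 37 C and 5% CO2. Luminescence was read 30 min after luciferase reagent addition at room temperature.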

[12] = qHTS assay to identify small molecule antagonists of the estrogen related receptor signaling pathway with the pleiotropic PPARgamma coactivator (PGC) from Tox21 10K library (AID 1224841; call rule not given here; further: actives are mostly falling curves and most rising ones were filed inactive; nearly all actives have a fitted effect of over 50% in size; further: potency means the concentration at half of the fitted maximal effect)
In short: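 PGC/ERR reporter cells were seeded at 2,000 cells/well and held 6 hours at 37 C/5% CO2 before pin-tool addition of compounds in DMSO. After 18 hours at 37 C, One-Glo was added and luminescence read after 30 minutes at room temperature.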

[13] = qHTS assay to identify small molecule agonists of the estrogen related receptor signaling pathway with the pleiotropic PPARgamma coactivator (PGC) from Tox21 10K library (AID 1224842); further: nearly all actives have a fitted effect of over 15% in size
In short: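 Luminescence from One-Glo (30 min, room temperature) measured after PGC/ERR cells had 18 h at 37 C with pinned compound (23 nL in DMSO). Cells had been seeded at 2,000 per well and pre-incubated 6 h.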

[14] = qHTS assay to identify small molecule antagonists of the estrogen related receptor (ERR) signaling pathway (AID 1224819; further: potency means the concentration at half of the fitted maximal effect; nearly all actives have a fitted effect of over 50% in size)
In short: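 ERR reporter cells were plated at 2,000 cells/well and left 6 h at 37 C/5% CO2 before pin-tool transfer of compounds in DMSO. After 18 h at 37 C, One-Glo was added and luminescence was read 30 min later at room temperature.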

[15] = qHTS assay to identify small molecule agonists of the estrogen related receptor (ERR) signaling pathway (AID 1224820)
In short: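 ERR reporter cells (NTP line) plated 2,000/well, incubated 6 h at 37 C/5% CO2, then pinned with compounds in DMSO and held 18 h at 37 C. One-Glo added; luminescence read after 30 min at room temperature.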

[16] = system: estrogen-related receptor alpha (ERRalpha) with PGC-1alpha coactivator, human; experiment: qHTS assay to identify small molecule antagonists of the estrogen related receptor signaling pathway with the pleiotropic PPARgamma coactivator (PGC) (AID 1224821; calls by dose curve)
In short: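 Cells engineered for PGC/ERR signalling (line from NTP) were plated 6 h at 37 C/5% CO2, then exposed to DMSO-dissolved compound for 18 h at 37 C. Luciferase activity was read by One-Glo luminescence after 30 min at room temperature.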

[17] = qHTS assay to identify small molecule agonists of the estrogen related receptor signaling pathway with the pleiotropic PPARgamma coactivator (PGC) (AID 1224823)
In short: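 PGC/ERR reporter cells were seeded, rested 6 h at 37 C/5% CO2, then exposed to compounds in DMSO by pin transfer for 18 h at 37 C. Luciferase activity was read as luminescence after One-Glo reagent and 30 min at room temperature.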

Measured: Potency

Cc1[nH]nc2c1N=C(c1ccccc1Cl)c1cc([N+](=O)[O-])ccc1N2
inactive: [8] | [10]
active: [1] 34.7 µM | [2] 30.6 µM | [3] 24.3 µM | [4] 63.3 µM | [5] 27.3 µM | [6] 21.7 µM | [7] 7.7 µM | [9] 34.4 µM

CC(C)(C)CC(C)(C)c1ccc(O)c(Cc2ccc(Cl)cc2Cl)c1
inactive: [4] | [8] | [10]
active: [1] 7.56 µM | [2] 13.3 µM | [3] 23.7 µM | [9] 29.8 µM

O=C(Nc1cccc(C(F)(F)F)c1)c1cc(Br)cc(Br)c1O
active: [1] 21.9 µM | [4] 3.99 µM | [9] 6.86 µM
inactive: [2] | [11] | [8]

O=c1c(-c2ccccc2)c1-c1ccccc1
inactive: [11] | [5] | [13]
active: [1] 6.01 µM | [2] 4.22 µM | [3] 8.41 µM | [12] 9.44 µM

CN(C/C=C/C#CC(C)(C)C)Cc1cccc2ccccc12
inactive: [11] | [3] | [4] | [5] | [6] | [9]
active: [1] 7.56 µM

Nc1nc2ccccc2n1Cc1ccc(F)cc1
inactive: [1] | [2] | [11] | [4] | [7] | [9] | [12] | [13] | [10]

CN(C)c1ccc(SC#N)cc1
active: [2] 9.69 µM | [7] 27.3 µM
inactive: [1] | [11] | [3] | [5] | [8] | [9]

Oc1ccc(C2(c3ccc(O)cc3)CC3CC2C2CCCC32)cc1 (stereo unspecified)
inactive: [4] | [13]
active: [1] 16.7 µM | [2] 46.6 µM | [3] 58.7 µM | [6] 52.3 µM | [9] 58.7 µM

CC1=C(C(=O)OC(C)C)C(c2cccc([N+](=O)[O-])c2)C(C(=O)OC2CN(C(c3ccccc3)c3ccccc3)C2)=C(N)N1 (stereo unspecified)
inactive: [4] | [8] | [13]
active: [1] 13.4 µM | [2] 23.7 µM | [3] 29.8 µM | [5] 29.8 µM | [6] 29.8 µM | [9] 29.8 µM | [12] 26.6 µM

C/C=C(\C)C(=O)OCc1ccccc1
active: [4] 63.3 µM
inactive: [1] | [2] | [3] | [5] | [6] | [9] | [12] | [13]

CN(C)C(=O)C1(N2CCCCC2)CCN(CC[C@@]2(c3ccc(Cl)c(Cl)c3)CN(C(=O)c3ccccc3)CCO2)CC1
inactive: [4] | [13]
active: [1] 16.2 µM | [2] 28.6 µM | [3] 50.9 µM | [5] 50.9 µM | [6] 50.9 µM | [7] 50.9 µM | [9] 28.6 µM | [12] 50.9 µM

Nc1ccccc1O
inactive: [1] | [2] | [4] | [7] | [13] | [10]
active: [3] 60.3 µM | [8] 24 µM

CC/C(=C(\c1ccc(O)cc1)c1ccc(OCCN(C)C)cc1)c1ccccc1
inactive: [4] | [8] | [13]
active: [1] 21.9 µM | [2] 68.7 µM | [3] 68.7 µM | [5] 68.7 µM | [6] 68.7 µM | [9] 48.7 µM

CCN(C(=O)N(CC)c1ccccc1)c1ccccc1
inactive: [1] | [2] | [11] | [4] | [5] | [9] | [13]

CC(=O)N1CCN(c2ccc(OC[C@H]3CO[C@](Cn4ccnc4)(c4ccc(Cl)cc4Cl)O3)cc2)CC1
inactive: [15] | [17] | [4] | [13]
active: [1] 17.4 µM | [14] 9.08 µM | [16] 29.8 µM | [3] 27.3 µM | [5] 48.6 µM | [6] 48.6 µM | [9] 24.3 µM | [12] 27.3 µM
